Assay results reported in the supplement of paper PMC10849652.
Targets with a hit are over-represented here; the source holds about 8,800 in all. About 0.5% of all pairs of compound and target were hits. Values without a mark were called inactive.

How the values were obtained:
Test in all cases: log2 fold change, soluble protein after heating vs DMSO (PISA); higher = thermal stabilisation; K562 lysate, 10 uM; active = over 0.2 and 3.5 SD of the protein, either way, in both replicates (recomputed)
ibrutinib = compound: C=CC(=O)N1CCC[C@@H](n2nc(-c3ccc(Oc4ccccc4)cc3)c3c(N)ncnc32)C1 [ibrutinib]
Method in brief: (§1)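 Quantification was by TMTpro 16plex LC-MS/MS with equalised channel sums, applied to the supernatant after 21,000xg for 90 min. Samples were crude K562 extract at 1 mg/mL protein in PBS pH 7.4 with 1 mM MgCl2, treated with 10 μM compound for 30 min, heated for 3 min across 48°C-58°C, pooled and brought to 0.5% NP-40 at 4°C. Values are log-two fold changes in thermal stability relative to solvent controls, from duplicates.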

[1] = compound: CC(=O)c1cnc2ccc(-c3cc(Cl)c(O)c(Cl)c3)nc2c1N[C@H]1CC[C@H](CN(C)C)CC1
Method in brief: as §1

[2] = compound: CC(C)C1=C2N=C(C=C(N2N=C1)NCC3=CC=CC=C3)NCCCCCCN
Method in brief: as §1

[3] = compound: CC1=C(C(CC(=O)N1)C2=CC=C(C=C2)C(F)(F)F)C(=O)NC3=C(C=C4C(=C3)C=NN4)F
Method in brief: as §1

[4] = compound: CC1=CC=C(C=C1)SC2=C3C=C(SC3=CN=C2)C(=O)N
Method in brief: as §1

ralimetinib = compound: CC(C)(C)Cn1c(N)nc2ccc(-c3[nH]c(C(C)(C)C)nc3-c3ccc(F)cc3)nc21 [ralimetinib]
Method in brief: as §1

[5] = compound: CC(C)(O)CC(=O)NCCn1ccc2ncnc(Nc3ccc(Oc4cccc(C(F)(F)F)c4)c(Cl)c3)c21
Method in brief: as §1

[6] = compound: CC1=C(C2=C(C=C1)C(=O)C3=CC=CC=C3N2CCCN)C
Method in brief: as §1

[7] = compound: CC1=C(C=C(C=C1)NC(=O)C2=CC(=CC=C2)C(C)(C)C#N)NC3=CC4=C(C=C3)N=CN(C4=O)C
Method in brief: as §1

[8] = compound: CC1=C(C=C(C=C1)NC(=O)C2=CC(=CC=C2)N(C)C)NC(=O)C3=CC=C(C=C3)O
Method in brief: as §1

Sequence of UniProt Q8N302 (Q8N302 whole entry, looked up): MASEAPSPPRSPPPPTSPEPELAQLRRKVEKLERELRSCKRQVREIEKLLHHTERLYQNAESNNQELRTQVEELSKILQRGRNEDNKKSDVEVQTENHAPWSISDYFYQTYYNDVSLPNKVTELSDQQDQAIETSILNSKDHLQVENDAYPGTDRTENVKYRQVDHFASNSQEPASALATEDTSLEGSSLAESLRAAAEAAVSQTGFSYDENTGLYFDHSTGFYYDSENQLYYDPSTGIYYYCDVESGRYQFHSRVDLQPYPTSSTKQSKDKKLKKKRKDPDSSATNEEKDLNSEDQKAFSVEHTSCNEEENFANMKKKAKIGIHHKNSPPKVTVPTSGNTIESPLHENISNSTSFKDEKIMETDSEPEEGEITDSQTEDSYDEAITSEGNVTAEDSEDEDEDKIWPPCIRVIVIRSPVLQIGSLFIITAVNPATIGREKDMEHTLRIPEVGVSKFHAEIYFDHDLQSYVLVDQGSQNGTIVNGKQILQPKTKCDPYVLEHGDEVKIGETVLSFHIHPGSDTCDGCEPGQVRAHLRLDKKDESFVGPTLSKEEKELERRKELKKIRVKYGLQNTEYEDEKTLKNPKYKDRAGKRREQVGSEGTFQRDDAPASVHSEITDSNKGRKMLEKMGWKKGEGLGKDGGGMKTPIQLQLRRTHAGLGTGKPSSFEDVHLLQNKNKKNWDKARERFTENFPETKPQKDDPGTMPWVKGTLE
Sequence of UniProt P30838 (P30838 whole entry, looked up): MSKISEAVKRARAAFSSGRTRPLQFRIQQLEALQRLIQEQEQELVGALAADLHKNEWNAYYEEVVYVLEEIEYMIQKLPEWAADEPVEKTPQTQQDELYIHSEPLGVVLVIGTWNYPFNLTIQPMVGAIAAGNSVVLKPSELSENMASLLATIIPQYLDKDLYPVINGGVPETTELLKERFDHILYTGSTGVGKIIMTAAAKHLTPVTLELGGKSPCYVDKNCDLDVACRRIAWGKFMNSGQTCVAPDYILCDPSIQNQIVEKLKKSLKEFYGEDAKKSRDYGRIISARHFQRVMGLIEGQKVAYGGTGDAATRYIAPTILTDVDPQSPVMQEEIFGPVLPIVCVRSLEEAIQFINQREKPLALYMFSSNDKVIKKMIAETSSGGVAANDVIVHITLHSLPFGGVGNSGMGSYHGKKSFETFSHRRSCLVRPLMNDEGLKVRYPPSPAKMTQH
Sequence of UniProt Q7L211 (Q7L211 whole entry, looked up): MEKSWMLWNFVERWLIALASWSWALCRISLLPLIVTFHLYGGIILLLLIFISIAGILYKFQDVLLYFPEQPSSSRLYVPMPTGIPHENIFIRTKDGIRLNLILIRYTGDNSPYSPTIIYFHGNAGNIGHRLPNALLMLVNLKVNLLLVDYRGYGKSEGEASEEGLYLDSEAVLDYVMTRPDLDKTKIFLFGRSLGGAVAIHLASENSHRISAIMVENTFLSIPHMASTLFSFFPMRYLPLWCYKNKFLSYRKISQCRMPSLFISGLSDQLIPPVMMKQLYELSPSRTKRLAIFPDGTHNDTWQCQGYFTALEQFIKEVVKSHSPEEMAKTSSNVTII
Sequence of UniProt Q99758 (Q99758 whole entry, looked up): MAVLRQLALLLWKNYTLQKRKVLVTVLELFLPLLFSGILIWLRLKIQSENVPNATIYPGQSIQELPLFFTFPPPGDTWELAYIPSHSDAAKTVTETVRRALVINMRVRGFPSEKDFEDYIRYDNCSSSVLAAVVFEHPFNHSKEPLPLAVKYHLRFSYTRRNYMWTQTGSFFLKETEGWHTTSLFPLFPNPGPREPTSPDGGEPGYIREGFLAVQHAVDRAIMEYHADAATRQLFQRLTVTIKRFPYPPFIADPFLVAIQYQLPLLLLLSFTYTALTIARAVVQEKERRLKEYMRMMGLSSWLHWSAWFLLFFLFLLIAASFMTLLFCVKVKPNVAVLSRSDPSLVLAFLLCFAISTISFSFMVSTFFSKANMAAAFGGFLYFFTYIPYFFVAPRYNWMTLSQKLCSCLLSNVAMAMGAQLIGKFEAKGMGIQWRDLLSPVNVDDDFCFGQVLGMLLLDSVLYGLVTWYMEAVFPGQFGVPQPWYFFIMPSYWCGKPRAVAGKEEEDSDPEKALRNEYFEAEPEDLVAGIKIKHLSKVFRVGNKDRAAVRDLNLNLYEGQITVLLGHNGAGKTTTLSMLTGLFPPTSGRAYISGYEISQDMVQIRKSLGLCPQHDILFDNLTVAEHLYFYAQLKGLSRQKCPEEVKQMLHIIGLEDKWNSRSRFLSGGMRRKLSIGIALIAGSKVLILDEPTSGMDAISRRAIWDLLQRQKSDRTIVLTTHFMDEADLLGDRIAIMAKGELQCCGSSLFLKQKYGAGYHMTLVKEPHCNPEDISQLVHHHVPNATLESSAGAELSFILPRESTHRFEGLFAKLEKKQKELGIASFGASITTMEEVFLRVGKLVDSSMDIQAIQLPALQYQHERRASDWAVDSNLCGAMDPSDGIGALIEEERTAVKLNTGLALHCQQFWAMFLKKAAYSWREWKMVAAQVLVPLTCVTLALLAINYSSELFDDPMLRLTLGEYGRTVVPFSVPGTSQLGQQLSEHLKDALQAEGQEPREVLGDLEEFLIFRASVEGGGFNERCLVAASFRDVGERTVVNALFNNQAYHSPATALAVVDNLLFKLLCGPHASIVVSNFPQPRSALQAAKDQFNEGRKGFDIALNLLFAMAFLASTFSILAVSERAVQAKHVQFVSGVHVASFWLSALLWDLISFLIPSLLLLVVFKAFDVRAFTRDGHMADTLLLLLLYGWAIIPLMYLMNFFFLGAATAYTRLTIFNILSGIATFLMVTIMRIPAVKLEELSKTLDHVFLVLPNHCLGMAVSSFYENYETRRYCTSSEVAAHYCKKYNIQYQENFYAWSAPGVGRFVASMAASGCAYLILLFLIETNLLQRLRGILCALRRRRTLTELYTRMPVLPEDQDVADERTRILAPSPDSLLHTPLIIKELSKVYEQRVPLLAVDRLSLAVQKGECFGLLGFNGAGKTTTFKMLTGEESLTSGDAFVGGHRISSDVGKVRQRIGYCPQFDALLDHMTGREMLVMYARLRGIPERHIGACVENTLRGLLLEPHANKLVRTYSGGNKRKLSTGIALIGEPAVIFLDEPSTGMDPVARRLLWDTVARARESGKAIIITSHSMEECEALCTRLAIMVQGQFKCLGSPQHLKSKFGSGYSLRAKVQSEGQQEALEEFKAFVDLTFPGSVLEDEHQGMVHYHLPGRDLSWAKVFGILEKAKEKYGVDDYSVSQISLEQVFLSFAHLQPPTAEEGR
Sequence of UniProt Q13686 (Q13686 whole entry, looked up): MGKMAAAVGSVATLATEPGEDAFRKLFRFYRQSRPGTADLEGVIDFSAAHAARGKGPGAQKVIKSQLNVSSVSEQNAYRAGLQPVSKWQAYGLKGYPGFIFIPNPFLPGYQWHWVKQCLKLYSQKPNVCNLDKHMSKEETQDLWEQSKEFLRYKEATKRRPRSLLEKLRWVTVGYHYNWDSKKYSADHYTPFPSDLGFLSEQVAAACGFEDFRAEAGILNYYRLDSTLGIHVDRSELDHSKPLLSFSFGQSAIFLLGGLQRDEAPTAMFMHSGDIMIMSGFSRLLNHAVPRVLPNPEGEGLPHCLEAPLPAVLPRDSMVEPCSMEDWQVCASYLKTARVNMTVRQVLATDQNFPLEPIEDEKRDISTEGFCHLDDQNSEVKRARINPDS
Sequence of UniProt P00352 (P00352 whole entry, looked up): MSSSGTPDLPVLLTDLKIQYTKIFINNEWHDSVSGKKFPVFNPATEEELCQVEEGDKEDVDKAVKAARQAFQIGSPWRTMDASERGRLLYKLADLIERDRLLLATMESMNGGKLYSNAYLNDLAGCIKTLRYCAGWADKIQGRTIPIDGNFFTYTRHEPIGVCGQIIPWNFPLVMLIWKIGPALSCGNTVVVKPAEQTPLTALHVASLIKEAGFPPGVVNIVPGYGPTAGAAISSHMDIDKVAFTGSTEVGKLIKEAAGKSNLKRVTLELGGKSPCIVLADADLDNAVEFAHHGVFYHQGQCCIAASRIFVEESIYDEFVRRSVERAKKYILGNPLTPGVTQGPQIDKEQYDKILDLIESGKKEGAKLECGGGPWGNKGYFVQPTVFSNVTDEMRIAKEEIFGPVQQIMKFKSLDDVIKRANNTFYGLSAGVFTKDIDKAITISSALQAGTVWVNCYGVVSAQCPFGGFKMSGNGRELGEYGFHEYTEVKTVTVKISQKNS
Sequence of UniProt Q6AI12 (Q6AI12 whole entry, looked up): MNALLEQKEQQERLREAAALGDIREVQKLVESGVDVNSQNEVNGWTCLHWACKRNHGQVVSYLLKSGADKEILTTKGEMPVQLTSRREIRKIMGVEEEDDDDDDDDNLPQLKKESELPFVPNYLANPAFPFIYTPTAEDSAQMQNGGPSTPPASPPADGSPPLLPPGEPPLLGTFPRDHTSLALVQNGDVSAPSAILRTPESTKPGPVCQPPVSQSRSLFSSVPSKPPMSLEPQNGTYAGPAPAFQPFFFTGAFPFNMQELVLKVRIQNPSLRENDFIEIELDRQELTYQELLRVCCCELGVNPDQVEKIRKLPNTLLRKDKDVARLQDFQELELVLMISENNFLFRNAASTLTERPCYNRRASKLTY
Sequence of UniProt Q9P1F3 (Q9P1F3 whole entry, looked up): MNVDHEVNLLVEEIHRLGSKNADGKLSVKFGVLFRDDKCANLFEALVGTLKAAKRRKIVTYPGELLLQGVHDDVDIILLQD
Sequence of UniProt Q9NXR5 (Q9NXR5 whole entry, looked up): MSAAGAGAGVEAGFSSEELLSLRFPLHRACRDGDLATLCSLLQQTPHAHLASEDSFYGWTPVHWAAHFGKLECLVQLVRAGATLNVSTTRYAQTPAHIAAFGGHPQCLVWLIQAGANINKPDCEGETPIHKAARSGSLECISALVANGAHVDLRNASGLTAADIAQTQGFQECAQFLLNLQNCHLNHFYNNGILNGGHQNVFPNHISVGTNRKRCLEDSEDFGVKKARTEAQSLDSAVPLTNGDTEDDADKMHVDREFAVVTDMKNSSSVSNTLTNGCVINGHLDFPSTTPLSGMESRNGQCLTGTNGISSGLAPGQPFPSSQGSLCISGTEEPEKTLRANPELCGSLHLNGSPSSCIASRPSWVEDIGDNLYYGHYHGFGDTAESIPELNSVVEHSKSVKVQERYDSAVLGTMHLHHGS

Row | Target | log2 fold change (ibrutinib) | log2 fold change [1] | log2 fold change [2] | log2 fold change [3] | log2 fold change [4] | log2 fold change (ralimetinib) | log2 fold change [5] | log2 fold change [6] | log2 fold change [7] | log2 fold change [8]
1 | ANKRD44 isoform 2 (UniProt Q8N8A2) | -0.131 | 0.067 | -0.026 | 0.075 | -0.029 | – | – | – | – | –
2 | ANKRD10 (UniProt Q9NXR5) | -0.076 | -0.172 | -0.023 | 0.046 | -0.085 | 0.005 | 0.042 | 0.004 | -0.008 | 0.046
3 | ALKBH1 (UniProt Q13686) | – | – | 0.008 | -0.003 | – | 0.095 | -0.1 | -0.102 | – | 0.093
4 | ACTG1 (UniProt K7EM38) | – | -0.044 | – | – | 0.152 | – | – | – | – | –
5 | ABHD13 (UniProt Q7L211) | 0.041 | -0.017 | – | -0.028 | 0.003 | – | – | 0.196 | 0.03 | –
6 | ALDH3A1 (UniProt P30838) | – | -0.197 | 0.04 | – | -0.119 | -0.274 | -0.259 | 1.23 (active) | 0.432 | -0.001
7 | ALG3 (UniProt Q92685) | -0.163 | 0.03 | -0.278 | – | 0.03 | -0.007 | -0.032 | 0.014 | -0.024 | 0.042
8 | ADK, A0A5F9ZH76 | 0.168 | 0.005 | – | -0.156 | 0 | – | – | – | – | –
9 | AP3D1 isoform 2 (UniProt O14617) | – | -0.085 | 0.09 | 0.127 | 0.053 | – | – | – | – | –
10 | ANKRD40 (UniProt Q6AI12) | 0.008 | – | 0.051 | 0.027 | – | 0.062 | 0.05 | -0.231 | 0.075 | 0.087
11 | ABCA3 (UniProt Q99758) | -0.036 | -0.002 | -0.023 | – | 0.128 | -0.041 | -0.13 | -0.112 | 0.062 | -0.028
12 | AMDHD2 (UniProt Q9Y303) | – | – | – | – | – | – | – | – | 0.014 | –
13 | ABCC5 (UniProt O15440) | -0.109 | 0.012 | -0.015 | – | -0.019 | -0.216 | -0.145 | -0.094 | 0.019 | 0.187
14 | ACLY isoform 2 (UniProt P53396) | -0.015 | 0.028 | – | 0.008 | -0.01 | -0.022 | 0.07 | – | 0.018 | -0.008
15 | ABRACL (UniProt Q9P1F3) | 0.109 | -0.179 | 0.001 | -0.112 | 0.015 | – | – | 0.142 | 0.051 | –
16 | AIMP2 isoform 2 (UniProt Q13155) | -0.28 | 0.064 | – | – | 0 | 0.061 | -0.036 | – | 0.089 | 0.023
17 | ACOX1 isoform 2 (UniProt Q15067) | 0.036 | 0.052 | -0.013 | -0.016 | -0.024 | 0.098 | -0.044 | -0.043 | 0.001 | -0.026
18 | ANKRD30B (UniProt Q9BXX2) | -0.063 | -0.086 | 0.038 | -0.098 | -0.167 | -0.007 | -0.16 | -0.064 | – | 0.024
19 | ARHGEF2 (UniProt V9GYF0) | – | 0.02 | – | -0.055 | -0.07 | -0.041 | -0.126 | -0.011 | – | 0.008
20 | ALDH1A1 (UniProt P00352) | 0.092 | 0.019 | -0.029 | 0 | 0.011 | 0.037 | 0.037 | 0.26 (active) | -0.005 | 0.028
21 | ALG13 isoform 2 (UniProt Q9NP73) | – | – | – | 0.03 | – | – | – | – | – | –
22 | AP4B1 (UniProt Q9Y6B7) | -0.028 | -0.048 | 0.034 | 0.003 | -0.041 | -0.044 | 0 | -0.027 | -0.02 | -0.041
23 | AGGF1 (UniProt Q8N302) | 0.034 | 0.077 | -0.017 | -0.011 | -0.341 | -0.014 | -0.023 | – | 0.034 | -0.04
